In PubChem BioAssay AID720517 (National Center for Advancing Translational Sciences (NCATS), 2013):
Inconclusive results are not listed. Values without a mark were called inactive. Calls follow the shape of the dose curve; as a rule, active = well fitted activation curve with a large enough effect; inconclusive = small, poorly fitted or top-dose-only effect; inactive = flat fitted curve, though single readings scatter.

assay: qHTS for Inhibitors of Cell Surface uPA Generation: FP59 Counterscreen for Cherry-picked Compounds; settings: FP59 anthrax toxin cytotoxicity counterscreen, cells; series mostly up to 115 µM; activity (protection from FP59): at the top concentration; also: 0% is about no effect

| Structure (SMILES) | activity (protection from FP59) [%] |
| --- | --- |
| CCN(CC)CCCn1c2c(c(SCC(=O)Nc3cccc4ccccc34)nc1=O)CCC2 | -1.61 |
| COC(=O)CCSCC(=O)N1N=C(c2ccc(OC)cc2)CC1c1cccc(OC)c1OC (centres undefined) | -1.4 |
| CCOc1ccc(C(=O)NCC(=O)N2CCN(C/C=C/c3ccccc3)CC2)cc1OCC | -1.41 |
| CC1CC(C)CN(CCCNC(=O)CN2C(=O)CSc3ccc(S(=O)(=O)N4CCOCC4)cc32)C1 (centres undefined) | -0.379 |
| O=C(NCCS(=O)(=O)N1CCC2(CC1)OCCO2)c1ccc(F)cc1 | -1.3 |
| O=C(CN1CCOC1=O)N1CCCC(Nc2ccc(F)c(F)c2)C1 (centres undefined) | -1.34 |
| COc1cc(C(=O)N/N=C(\Cc2ncc[nH]2)c2ccccc2)cc(OC)c1OC | -0.278 |
| COc1ccc(NC(=O)Nc2nnc(N3CCCCC3C)s2)cc1OC (centres undefined) | -1.42 |
| Cc1nn(C)c(C)c1S(=O)(=O)N1CCC(C(=O)NC2CCCCCC2)CC1 | -1.25 |
| O=C(NCc1ccco1)/C(=C\c1cccs1)NC(=O)c1ccccc1 | -1.31 |
| O=C(O)c1ccccc1/C=N/NC(=S)NC1CCCCC1 | -1.18 |
| COc1ccc(Cl)cc1NC(=O)CSc1nc(=O)n(CCN(C)C)c2c1CCCC2 | -1.62 |
| CCOc1ccc(NS(=O)(=O)c2coc(C(N)=O)c2)cc1 | -1.2 |
| CCOC(=O)C1CCCN(CC(=O)Nc2ccc(C(=O)Nc3ccccc3OC)cc2)C1 (centres undefined) | 0.429 |
| CCCCn1c(-c2cccnc2)nc2cc3[nH]c(=O)c(C(C)C)nc3cc21 | -1.21 |
| CCC(COC)NC(=O)CCc1nnc(Cc2c[nH]c3ccccc23)o1 (centres undefined) | -1.37 |
| C/C(=N\NC(=O)c1cccc([N+](=O)[O-])c1)c1cccnc1 | -1.46 |
| COc1ccc(OC)c(S(=O)(=O)N2CCC(NC(=O)c3ccccc3)CC2)c1 | -1.38 |
| Cc1cc(C)n(-c2cc(C(=O)O)cc(C(=O)O)c2)n1 | -1.29 |
| COc1cccc(NC(=O)CN(C)C(=O)c2csc3c2CCCC3)c1 | -0.968 |

| Structure (SMILES) | activity (protection from FP59) [%] |
| --- | --- |
| CCc1ccccc1N1C(=O)CC(Sc2nccc(C)n2)C1=O (centres undefined) | -1.23 |
| C=CCn1c(=O)c(C(=O)NCCc2ccc(Cl)cc2)c(O)c2cc(OC)c(OC)cc21 | -1.32 |
| C[C@@H]1O[C@@H](O[C@@H]2C(=O)c3c(O)cc(O)cc3O[C@H]2c2ccc(O)c(O)c2)[C@H](O)[C@H](O)[C@H]1O | -1.41 |
| Cc1ccnc(NC(=O)CCNS(=O)(=O)c2ccc(C)c(C)c2)c1 | -1.33 |
| CC(=O)n1cc(/C=N/NC(=O)c2ccc([N+](=O)[O-])cc2)c2ccccc21 | -1.52 |
| CCOCCOc1cc(NCc2ccccc2)c2ncn(C(C)C)c2c1 | 14.3 |
| Cc1[nH]c(=O)[nH]c(=O)c1S(=O)(=O)N1CCCc2ccccc21 | -1.55 |
| COc1ccc(C2C(C(=O)c3ccc(C)o3)=C(O)C(=O)N2CC2CCCO2)cc1OC (centres undefined) | -1.41 |
| COc1cc(/C=N/NC(=O)Cc2csc(C)n2)ccc1OCC(C)C | -1.19 |
| COC(=O)C1C(=O)c2c([nH]c(C(=O)OC3CCCCC3)c2C)CC1C (centres undefined) | -1.42 |
| Cc1ccccc1-c1nnc(SCC(=O)NCC2CCCO2)o1 (centres undefined) | -1.41 |
| O=C(c1cc2cc([N+](=O)[O-])ccc2s1)N1CCOCC1 | -1.5 |
| COc1cc(CN2CCNC(=O)C2CC(=O)NCCCC2CCCC2)cc(OC)c1 (centres undefined) | -1.23 |
| C=CCOC(=O)C1=C(C)NC(C)=C(C(=O)OCC=C)C1c1cn(-c2ccccc2)nc1-c1ccco1 | -1.15 |
| COc1ccccc1C(=O)NCc1ccccc1 | -1.46 |
| CCOC(=O)CN1C(=O)N[C@@H](c2ccccc2)C(C(C)=O)=C1C | -1.48 |
| Cc1ccc2[nH]c(CN3CCN(C)C(CCO)C3)c(C)c2c1 (centres undefined) | -1.44 |
| COCCNC(=O)C(c1c[nH]c2ccccc12)N(C(=O)c1snc(C(N)=O)c1N)c1cccc(OC)c1 (centres undefined) | 2.71 |
| O=C(CN1C(=O)CSCC1=O)NCc1ccc(F)cc1 | -1.32 |
